From PubChem BioAssay (NCATS)
Inconclusive results are not listed. Calls of active or inactive are those of the source. Calls follow the shape of the dose curve; as a rule, active = well fitted curve in the direction sought with a large enough effect; inconclusive = small, poorly fitted or top-dose-only effect, or another doubt; inactive = no such curve, though single readings can be large; an effect the other way counts as inactive or inconclusive.

How the values were obtained:
[1] = target: Glutathione peroxidase 1 (Homo sapiens) (UniProt P07203); experiment: Primary qHTS Assay for Inhibitors of Recombinant Selenoprotein Glutathione Peroxidase 1 (GPX1) (AID 1845191); also: nearly all actives have a fitted effect of over 65% in size; as to activity, negative = inhibition: % is scaled to controls: 0 for no effect and ±100 for the full control effect
Chain of Glutathione peroxidase 1 (Homo sapiens) (P07203 whole entry, looked up): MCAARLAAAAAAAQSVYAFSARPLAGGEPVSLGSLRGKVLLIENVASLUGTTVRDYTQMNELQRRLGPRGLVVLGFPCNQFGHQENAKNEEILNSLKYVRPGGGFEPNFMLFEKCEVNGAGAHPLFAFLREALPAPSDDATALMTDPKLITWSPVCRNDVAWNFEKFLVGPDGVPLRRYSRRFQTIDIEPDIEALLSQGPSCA
In short: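 GR-coupled readout: NADPH consumption tracked by fluorescence, ex 340/em 450 nm, at t=0 and after 15 min at RT. Final mix 10 nM GPX1, 1 mM GSH, 0.5 mM CHP, 0.5 mM NADPH, 100 nM GR, 0.01% BSA, following 30 min enzyme–compound preincubation.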

[2] = target: Phospholipid hydroperoxide glutathione peroxidase GPX4 (Homo sapiens) (UniProt P36969); experiment: Primary qHTS Assay for Inhibitors of Recombinant Selenoprotein Glutathione Peroxidase 4 (GPX4) (AID 1845192); also: nearly all actives have a fitted effect of over 65% in size; as to activity change, negative = inhibition: series mostly up to about 50 µM; % is scaled to controls: 0 for no effect and ±100 for the full control effect
Chain of Phospholipid hydroperoxide glutathione peroxidase GPX4 (Homo sapiens) (P36969 whole entry, looked up): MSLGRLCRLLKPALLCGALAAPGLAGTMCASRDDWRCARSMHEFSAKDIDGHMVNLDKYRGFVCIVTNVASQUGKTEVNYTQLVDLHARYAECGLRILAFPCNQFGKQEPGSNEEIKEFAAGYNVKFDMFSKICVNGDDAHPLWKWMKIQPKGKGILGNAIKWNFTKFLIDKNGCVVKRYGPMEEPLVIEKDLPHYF
In short: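 Steps: GPX4 plus compound, 30 min RT; add GR/GSH/NADPH master mix; start with cumene hydroperoxide; read 340/450 nm fluorescence at 0 and 15 min. Finals were 200 nM GPX4, 1 mM GSH, 0.5 mM CHP, 0.5 mM NADPH, 100 nM GR.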

[3] = target: Luciferin 4-monooxygenase (Photinus pyralis) (UniProt P08659); experiment: Primary firefly luciferase (FLuc) qHTS assay for identification of artifact compounds. (AID 1845220); also: nearly all actives have a fitted effect of over 60% in size; also: potency is read from the fitted curve at half-maximal effect;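 as to activity change, negative = inhibition: series mostly up to about 54 µM; plate controls were DMSO vehicle for no effect and no enzyme for full effect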
In short: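 D-luciferin and ATP (10 uM each, final) in Tris acetate buffer pH 7.6 were incubated with compounds for 15 min at room temperature. The reaction was started with 10 nM Photinus pyralis luciferase and luminescence read after 5 min. Percent inhibition was fitted to a 4-parameter Hill equation.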

[4] = Primary fluorescence-based thiol-reactive (MSTI) qHTS assay for identification of artifact compounds. (AID 1845221); also: nearly all actives have a fitted effect of over 65% in size; also: potency is read from the fitted curve at half-maximal effect;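 as to activity change, negative = thiol reactive: series mostly up to about 54 µM; thiol-reactive compounds lower the probe fluorescence signal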
In short: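 First, 4 uM MSTI in 2% DMSO/PBS pH 7.4 was dispensed; next, compounds were added; then plates sat 1 h at room temperature without light. Finally, emission at 598 nm was recorded.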

[5] = tested on: Nanoluciferase (engineered Oplophorus gracilirostris luciferase); experiment: Primary Nanoluciferase (NLuc) qHTS assay for identification of artifact compounds. (AID 1845222);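 also: series mostly up to about 54 µM; 0% = DMSO and -100% = no enzyme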
In short: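 Diluted conditioned medium from NLuc-expressing S16 cells treated with compounds for 15 min at room temperature, then Nano-Glo substrate added; luminescence read after 5 min. Percent inhibition versus no-enzyme and DMSO controls fitted to 4-parameter Hill equation.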

[6] = Primary redox qHTS assay for identification of artifact compounds. (AID 1845223);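 also: 0% = DMSO and 100% = reference compound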
In short: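 Redox-cycling detection via DTT (250 uM final) oxidation coupled to Amplex Red (25 uM)/HRP (250 mU/mL) in HBSS. 15 min preincubation plus 30 min after DTT, room temperature. Ex/Em 525/598 nm; 4-parameter Hill fit against DMSO and 10 uM DA3003.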

C=C1C(=O)OC2CC3(C)C(O)C(=O)C=C(C)C3CC12 (stereo not drawn)
active: Potency [4] 2.67 µM
inactive: Potency [1] | Potency [2] | Potency [3] | Potency [5] | Potency [6]

CC(CCC1(O)OC2CC3C4CC=C5CC(O[C@@H]6O[C@H](CO)[C@@H](O[C@@H]7O[C@@H](C)[C@H](O)[C@@H](O)[C@H]7O)[C@H](O)[C@H]6O[C@@H]6O[C@@H](C)[C@H](O)[C@@H](O)[C@H]6O)CCC5(C)C4CCC3(C)C2C1C)CO[C@@H]1O[C@H](CO)[C@@H](O)[C@H](O)[C@H]1O (stereo partly drawn)
inactive: Potency [1] | Potency [2] | activity change, negative = inhibition [3] -3.06% [at 11.6 µM] | activity change, negative = thiol reactive [4] 218% [at 11.5 µM] | activity, negative = inhibition [5] 2.85% [at 11.6 µM] | redox activity (% of DA3003) [6] 12.7% [at 11.5 µM]

CC(=O)NC[C@H]1CN(c2ccc(N3CCSCC3)c(F)c2)C(=O)O1
inactive: Potency [1] | Potency [2] | Potency [3] | Potency [4] | Potency [5] | Potency [6]

CNS(=O)(=O)c1ccccc1Nc1nc(Nc2ccc(N3CCN(C)CC3)cc2OC)ncc1Br
inactive: Potency [1] | Potency [2] | Potency [3] | Potency [5] | Potency [6]
active: Potency [4] 2.67 µM

C=C1C(=O)O[C@@H]2C(OC(=O)/C(C)=C\C)/C(C)=C\C(=O)/C=C(\C)C[C@H](O)[C@@H]12 (stereo partly drawn)
inactive: Potency [1] | Potency [2] | Potency [3] | Potency [4] | Potency [5] | Potency [6]

O=C1C(Cc2ccc(O)cc2)N2C(=O)CCN(C(=O)NCc3ccccc3)C2CN1Cc1cccc2ccccc12 (stereo not drawn)
inactive: Potency [1] | Potency [2] | Potency [3] | Potency [4] | Potency [5] | Potency [6]

COc1ccc(-c2cc3onc(-c4ccncc4)c3c(=O)n2C)cc1
active: Potency [3] 1.9 µM
inactive: Potency [1] | Potency [2] | Potency [4] | Potency [5] | Potency [6]

Cc1cc(C(=O)Cn2cc(C#N)ccc2=O)c(C)n1Cc1ccccc1
inactive: Potency [1] | Potency [2] | Potency [3] | Potency [4] | Potency [5] | Potency [6]

CC(O)(C(=O)O)C1CCC2(C)C1CCC1(C)C2CCC2C3(C)CCC(O)C(C)(COC4OC(CO)C(O)C(O)C4O)C3CCC21C (stereo not drawn)
inactive: Potency [1] | Potency [2] | Potency [3] | Potency [4] | Potency [5] | Potency [6]

Cc1cccc(N2CCN(C(=O)c3cc(S(=O)(=O)N(C)C)ccc3N3CCCC3)CC2)c1C
inactive: Potency [1] | Potency [2] | Potency [3] | Potency [4] | Potency [5] | Potency [6]

C=C1CC2[C@@]3(C)C=CC(=O)C(C)(C)C3=C(O)C(=O)[C@@]2(C)C2(C(=O)OC)C(=O)C(C)OC(=O)[C@@]12C (stereo partly drawn)
inactive: Potency [1] | Potency [2] | Potency [3] | Potency [4] | Potency [5] | Potency [6]

CC(C)(CO)c1cc2cc(NC(=O)C3(c4ccc5c(c4)OC(F)(F)O5)CC3)c(F)cc2n1CC(O)CO (stereo not drawn)
inactive: Potency [1] | Potency [2] | Potency [3] | Potency [4] | Potency [5] | Potency [6]

CCCSc1nc(N[C@@H]2C[C@H]2c2ccc(F)c(F)c2)c2nnn([C@@H]3C[C@H](OCCO)[C@@H](O)[C@H]3O)c2n1
inactive: Potency [1] | Potency [2] | Potency [3] | Potency [4] | Potency [5] | Potency [6]

COc1ccccc1N1CCN(CC(C(=O)NC(C)(C)C)c2ccccc2)CC1 (stereo not drawn)
inactive: Potency [1] | Potency [2] | Potency [3] | Potency [4] | Potency [5] | Potency [6]

CN1CCN(Cc2ccc(NC(=O)Cc3ccc(Oc4cc(NC(=O)C5CC5)ncn4)cc3)cc2C(F)(F)F)CC1
inactive: Potency [1] | Potency [2] | Potency [3] | Potency [4] | Potency [5] | Potency [6]

C#CCCCn1cc(-c2cccc3c2N[C@H](C)CC(=O)N3)cn1
inactive: Potency [1] | Potency [2] | Potency [3] | Potency [4] | Potency [5] | Potency [6]

COC(=O)CC(O)CC(O)/C=C/c1c(C)ccc2c1C(OC(C)=O)CC(C)C2 (stereo not drawn)
inactive: Potency [1] | Potency [2] | Potency [3] | Potency [4] | Potency [5] | Potency [6]

CCCCCCCCn1cc(CN(CC)CC)c2cc(-c3cnc(N)nc3)ccc21
inactive: Potency [1] | Potency [2] | Potency [3] | Potency [4] | Potency [5] | Potency [6]

NC(N)=N/N=C/c1ccccc1Cl
inactive: Potency [1] | Potency [2] | Potency [3] | Potency [4] | Potency [5] | Potency [6]

COc1cc(-n2cnc3cc(-c4ccc(Cl)cc4)sc3c2=O)ccc1OCCN1CCCC1
inactive: Potency [1] | Potency [2] | Potency [3] | Potency [4] | Potency [5] | Potency [6]

CCCCC1CCC(c2nc(-c3ccncc3)no2)CC1 (stereo not drawn)
inactive: Potency [1] | Potency [2] | Potency [3] | Potency [4] | Potency [5] | Potency [6]

CCN1CCN(Cc2ccc(NC(=O)c3ccc(C)c(Oc4ncnc5[nH]c(C)cc45)c3)cc2C(F)(F)F)CC1
inactive: Potency [1] | Potency [2] | Potency [3] | Potency [4] | Potency [5] | Potency [6]

Nc1nc2c(nc(Br)n2[C@@H]2O[C@@H]3COP(=O)(O)O[C@H]3[C@H]2O)c(=O)[nH]1
inactive: Potency [1] | Potency [2] | Potency [3] | Potency [4] | Potency [5] | Potency [6]

COc1ccc2nc(-c3cc(OC)c(OC)c(OC)c3)cc(C(=O)NCC(=O)Nc3ccc(C(C)=O)cc3)c2c1
inactive: Potency [1] | Potency [2] | Potency [3] | Potency [4] | Potency [5] | Potency [6]

Fc1ccc2[nH]ccc2c1-c1nc(N2CCOCC2)c2sc(CN3CCN(CC4CC4)CC3)cc2n1
inactive: Potency [1] | Potency [2] | Potency [3] | Potency [4] | Potency [5] | Potency [6]

COc1ccc(C2=NC(c3ccc(Cl)cc3)C(c3ccc(Cl)cc3)N2C(=O)N2CCNC(=O)C2)c(OC(C)C)c1 (stereo not drawn)
inactive: Potency [1] | Potency [2] | Potency [3] | Potency [4] | Potency [5] | Potency [6]

CN(C)C(=O)NC1(c2ccccc2)CCN(CCC[C@]2(c3ccc(Cl)c(Cl)c3)CCCN(C(=O)c3ccccc3)C2)CC1
inactive: Potency [1] | Potency [2] | Potency [3] | Potency [4] | Potency [5] | Potency [6]

COc1cc(N2CCOCC2)ccc1NC(=O)c1csc(-c2cccnc2)n1
inactive: Potency [1] | Potency [2] | Potency [3] | Potency [5] | Potency [6]
active: Potency [4] 2.38 µM

CCCC(=O)C1(c2ccccc2)CCN(C(=O)[C@@H](Cc2ccc(OC)cc2)NC(=O)[C@@H](N)Cc2cncn2C)CC1
inactive: Potency [1] | Potency [2] | Potency [3] | Potency [4] | Potency [5] | Potency [6]

CC(C)C[C@@H](N)C(=O)N[C@H]1C(=O)N[C@@H](CC(N)=O)C(=O)N[C@H]2C(=O)N[C@H]3C(=O)N[C@H](C(=O)N[C@H](C(=O)O)c4cc(O)cc(O)c4-c4cc3ccc4O)[C@H](O)c3ccc(c(Cl)c3)Oc3cc2cc(c3O[C@@H]2O[C@H](CO)[C@@H](O)[C@H](O)[C@H]2O[C@H]2C[C@](C)(N)[C@H](O)[C@H](C)O2)Oc2ccc(cc2Cl)[C@H]1O
inactive: Potency [1] | Potency [2] | Potency [3] | Potency [4] | Potency [5] | Potency [6]

Cc1ccnc(NC(=O)C(C)c2cccc(C(=O)c3ccccc3)c2)c1 (stereo not drawn)
inactive: Potency [1] | Potency [2] | Potency [3] | Potency [4] | Potency [5] | Potency [6]

COCCN(C(=O)c1cc(OC)c(OC)c(OC)c1)c1nc(-c2ccccc2)cs1
inactive: Potency [1] | Potency [2] | Potency [3] | Potency [4] | Potency [5] | Potency [6]

CC(=O)OC1C(OC(=O)c2ccccc2)C2C(C)(C)CCC(OC(C)=O)C2(C)C23CCC(C)(C2)C(=O)CC13 (stereo not drawn)
inactive: Potency [1] | Potency [2] | Potency [3] | Potency [4] | Potency [5] | Potency [6]
